PubChem BioAssay (NCI)
Compounds without any hit were thinned out: in the full panel of roughly 83,000, 20% have a hit.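 The endpoint reported here, percent growth, reads 100 for growth as untreated, 0 for no net growth and -100 for all cells dead.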 Unmarked numbers belong to inactive results. Calls of active or inactive are those of the source. The calls were made as follows: active = growth percent below 10; inactive = the rest.

Tests used:
Assay in all cases: NCI-60 one-dose screen, 48 h (100 = growth as untreated, 0 = no growth, -100 = all killed)
Conditions in all cases: 10 µM unless noted
SK-MEL-2 melanoma = test system: SK-MEL-2 melanoma
EKVX NSCLC = test system: EKVX NSCLC
SN12C renal = test system: SN12C renal
UO-31 renal = test system: UO-31 renal
TK-10 renal = test system: TK-10 renal
ACHN renal = test system: ACHN renal
CAKI-1 renal = test system: CAKI-1 renal
A498 renal = test system: A498 renal
CCRF-CEM leukemia = test system: CCRF-CEM leukemia
MOLT-4 leukemia = test system: MOLT-4 leukemia

Row | Compound | growth (SK-MEL-2 melanoma) | growth (EKVX NSCLC) | growth (SN12C renal) | growth (UO-31 renal) | growth (TK-10 renal) | growth (ACHN renal) | growth (CAKI-1 renal) | growth (A498 renal) | growth (CCRF-CEM leukemia) | growth (MOLT-4 leukemia)
1 | N#Cc1nc(-c2ccc(F)cc2)oc1S(=O)(=O)N1CCOCC1 | 83.6% | 96.2% | 82.1% | 82% | -80.9% (active) | -99.9% (active) | 78.5% | 128% | 3.08% (active) | -5.27% (active)
2 | CN(C)CCNC(=O)c1ccc(-c2nc3ccc4[nH]ncc4c3c3c2C2CCC3C2)cc1 (stereo not given) | -5.51% (active) | 68.4% | 10.2% | 8.05% (active) | 83% | 17.4% | 15.2% | -20.9% (active) | 6.57% (active) | -8.33% (active)
3 | NNc1nc(-c2cccnc2)nc2c1sc(=S)n2-c1ccccc1 | 68% | 95.1% | 102% | 79.3% | 83.6% | 106% | 97.9% | 124% | 90.5% | 86%
4 | COc1ccc(NC(=O)c2sc3nc(C)c(C(=O)/C=C/c4ccccc4)cc3c2N)cc1 | 88.7% | 87.1% | 17.6% | 17.7% | 80.5% | 50.3% | 29% | 21% | 3.56% (active) | 27.6%
5 | Cc1ccc(Nn2c(SCC(=O)Nc3nc(-c4ccccc4)cs3)nc(C)c2C)cc1 | 81.4% | 49.7% | 64.3% | 51.6% | 72.7% | 60.9% | 53.6% | 92.5% | 57.7% | 54.7%
6 | COC1=CC(c2ccc[nH]2)=N/C1=C\c1[nH]c(C)c(C)c1CCC(=O)OCc1ccccc1 | -28.9% (active) | -22.1% (active) | -30% (active) | -77.1% (active) | -0.0887% (active) | -39.5% (active) | -23.5% (active) | -19.8% (active) | 0.65% (active) | -23.7% (active)
7 | Nc1nc2ccccc2c2c(=O)c3cccc(Cl)c3sc12 | 108% | 83.8% | 82.4% | 75.4% | 83.6% | 86.8% | 79% | 122% | 96.3% | 104%
8 | CC/C(=C(/c1ccc(Cl)cc1)c1ccc(OCCN(C)C)cc1)c1ccc(Cl)cc1 | 80.9% | 73.7% | 81.3% | 64.3% | 77.8% | 83.9% | 60.4% | 59% | 62.5% | 58.2%
9 | CCOC(=O)c1ccc2c(c1)nc(-c1ccccc1)n2C1CCCCC1 | 86.1% | 83% | 105% | 84% | 116% | 112% | 101% | 97.8% | 79.4% | 85.5%
10 | COc1ccc(-c2cc(-c3cc(OC)c(OC)c(OC)c3)c(C#N)c(=O)n2CCCCC(=O)NO)cc1 | 87.2% | 65.5% | 66.5% | 37.8% | 68.1% | 56.1% | 46.3% | 76.7% | 26.7% | 27.2%
11 | COc1ccc(NC2=C(I)C(=O)c3ncccc3C2=O)cc1 | 29.1% | 64.8% | -96.4% (active) | -92.6% (active) | 51.1% | -12.7% (active) | 24.1% | 65.3% | 11% | -31.7% (active)
12 | Cc1ccc2c(n1)C(=O)C(Br)=C(C1CCCC1)C2=O | 112% | 98.9% | 95.2% | 78.3% | 120% | 77.9% | 90.8% | 108% | 26.2% | 34.6%
13 | CCNCCNc1cc(-c2ccc(C(F)(F)F)cc2)c(C#N)c2nc3ccccc3n12 | -47.6% (active) | -66% (active) | -62% (active) | -88.3% (active) | -67.3% (active) | -88.8% (active) | -96.9% (active) | -88.4% (active) | -42.9% (active) | -32.7% (active)
14 | COc1cc2c(c(OC)c1OC)CCC(c1cccc(NC(=O)c3ccc(Br)cc3)c1)O2 (stereo not given) | 87.4% | 77.2% | 85.7% | 66.6% | 89.9% | 91.2% | 90.3% | 69.3% | 67% | 41.1%
15 | C=CCSc1nnc(NC(=O)CCl)s1 | 103% | 100% | 95.2% | 95.5% | 108% | 94.5% | 93.3% | 90.3% | 77.2% | 90.7%
16 | O=S(=O)(NCCNc1nccc(-c2c(-c3ccc(F)c(O)c3)nc3sccn23)n1)c1ccc(O)cc1 | 19.8% | 56.3% | 38.2% | 6.46% (active) | 46.3% | 33.3% | 27.2% | 43.4% | 22.2% | 19.3%
17 | O=C(CN1CCCCC1)Nc1nc(-c2cc3ccccc3oc2=O)cs1 | 112% | 96.1% | 96.1% | 82.9% | 138% | 100% | 95.9% | 97.3% | 102% | 98.9%
18 | C=CCOC(=O)Nc1cccn([C@H](Cc2ccccc2)C(=O)NCCC(C)C)c1=O | 115% | 104% | 98.7% | 88.7% | 111% | 103% | 89.8% | 114% | 77.1% | 93.6%
19 | COC1=CC(c2ccc[nH]2)=N/C1=C\c1[nH]c(C)c(CC(=O)NCc2ccccc2)c1C | 16.7% | 21.1% | 29.1% | -17.4% (active) | 24.9% | 8.33% (active) | 1.97% (active) | -5.8% (active) | 22.4% | 3.45% (active)
20 | N=C(N)c1ccc(-c2ccc(-c3ccc(Cl)cc3Cl)s2)cc1 | 104% | 63.5% | 16% | 21.8% | 110% | -28% (active) | -67.3% (active) | 86.3% | -3.15% (active) | -24.3% (active)
21 | CCC(C(=O)[C@@H](C)[C@@H](O)[C@H](C)[C@@H]1O[C@@H]([C@@H](CC)C(=O)ONC(=O)c2ccccc2)CC[C@@H]1C)[C@H]1O[C@]2(C=CC(=O)[C@]3(CC[C@@](C)([C@H]4CC[C@](O)(CC)[C@H](C)O4)O3)O2)[C@H](C)C[C@@H]1C (stereo not given in full) | -4.05% (active) | 33.5% | -48.6% (active) | -95.1% (active) | 52.8% | -47.3% (active) | 16.5% | 16.8% | -11.2% (active) | -2.14% (active)
22 | C#CCNC(=O)[C@H](CC)[C@H]1CC[C@H](C)[C@H]([C@@H](C)[C@H](O)[C@H](C)C(=O)[C@H](CC)C2O[C@]3(C=CC(=O)[C@]4(CC[C@@](C)([C@H]5CC[C@](O)(CC)[C@H](C)O5)O4)O3)[C@H](C)C[C@@H]2C)O1 (stereo not given in full) | 45% | 51.3% | 48.7% | 47.9% | 87.1% | 45% | 17.4% | 38.5% | 27.3% | 32.4%
23 | Cc1cc(N2CCN(CC(=O)Nc3ccc4c(ccn4C)c3)CC2)nc(N2CCCCCC2)n1 | 92.1% | 86.2% | 98% | 67.1% | 87.2% | 88.4% | 84.6% | 46.3% | 35.3% | 85.3%
24 | O=C(/C=C/c1cn(-c2ccccc2)nc1-c1ccc(Cl)cc1)c1ccc(F)cc1 | 88.6% | 116% | 78.1% | 63.3% | 107% | 77.7% | 76.5% | 96.5% | 40% | 36.1%
25 | CCOC(=O)c1cc(C)n(-c2ccc(C(=O)O)cc2)c1C | 32% | 118% | 87.9% | 86.7% | 93.5% | 2.34% (active) | 79.7% | 111% | 92.2% | 92.3%
26 | CCCCCCCCCc1ccc(OCCOCCOCCOCCOCCOCCOCCOCCOCCO)cc1 | 7.03% (active) | 15.5% | 13% | 12.8% | 23.1% | 18.9% | 13.6% | -5.27% (active) | -22.2% (active) | -17.6% (active)
27 | CC(C)C1=NOC(=O)C1=Cc1cn(-c2ccccc2)nc1-c1ccc(F)cc1 | 94.6% | 97.2% | 62.8% | 74.2% | 75.2% | 71.4% | 62.2% | 82.2% | 10.7% | 17.8%
